AC50 and outcome data for twelve molecules are collected here from PubChem BioAssay (EPA / NIEHS).

SMILES strings stand for the structures. Records with an inconclusive call do not appear. Where a structure was tested more than once in an assay, its records may differ in their call. Calls of active or inactive are those of the source. The calls were made as follows: active = hit-call score of the fitted dose curve at least 0.9, where 1 is the maximum; inconclusive = response in the unintended direction; inactive = score below 0.9.

As a reminder, the AC50 is the concentration giving half of the maximal activity seen.

Chain of Peroxisome proliferator-activated receptor gamma (Homo sapiens) (P37231 whole entry, looked up): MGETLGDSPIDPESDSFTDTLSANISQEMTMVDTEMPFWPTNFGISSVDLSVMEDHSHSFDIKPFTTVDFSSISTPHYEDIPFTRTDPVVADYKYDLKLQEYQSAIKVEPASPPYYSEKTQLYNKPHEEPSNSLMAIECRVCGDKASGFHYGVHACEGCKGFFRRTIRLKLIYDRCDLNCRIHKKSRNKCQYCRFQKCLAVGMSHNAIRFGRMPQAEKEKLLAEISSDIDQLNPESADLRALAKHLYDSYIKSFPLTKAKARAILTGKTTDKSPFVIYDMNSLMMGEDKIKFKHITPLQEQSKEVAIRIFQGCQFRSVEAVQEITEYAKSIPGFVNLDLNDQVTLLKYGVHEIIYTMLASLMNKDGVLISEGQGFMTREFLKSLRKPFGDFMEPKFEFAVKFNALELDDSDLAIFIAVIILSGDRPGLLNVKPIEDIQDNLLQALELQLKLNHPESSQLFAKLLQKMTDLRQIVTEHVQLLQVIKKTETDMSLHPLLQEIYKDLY

This assay addresses Peroxisome proliferator-activated receptor gamma (Homo sapiens) (UniProt P37231). The assay can be described thus: NVS_NR_hPPARg: NovaScreen (NVS) Nuclear Receptor Binding Assay for human Peroxisome Proliferator-activated Receptor gamma (PPARg) (AID 2283370). How it is done: NVS_NR_hPPARg is a biochemical, single-readout assay that uses extracted gene-proteins in a cell-free assay. Measurements were taken 2 hours after chemical dosing in a 384-well plate.NVS_NR_hPPARg is one of one assay component(s) measured or calculated from the NVS_NR_hPPARg assay. It is designed to make measurements of fluorescent polarization, a form of binding reporter, as detected with fluorescence polarization signals by Fluorescence Polarization technology.Data from the assay component NVS_NR_hPPARg was analyzed into 1 assay endpoint. This assay endpoint, NVS_NR_hPPARg, was analyzed in the positive analysis fitting direction relative to DMSO as the negative control and baseline of activity. Using a type of binding reporter, loss-of-signal activity can be used to understand changes in the binding as they relate to the gene PPARG. Furthermore, this assay endpoint can be referred to as a primary readout, because the performed assay has only produced 1 assay endpoint. To generalize the intended target to other relatable targets, this assay endpoint is annotated to the nuclear receptor intended target family, where the subfamily is non-steroidal.
Binding assays used specific radioligands (tritiated, iodinated) with non-radioactive competitive displacement ligands in agonist or antagonist protocols (as indicated) and various reference compounds and inhibitors to titrate specific binding to receptors and transporters. Most enzyme assays (CYPs, kinases, phosphatases, proteases, HDACs) used recombinant protein and specific substrates (fluorescence mostly, some colorimetric and radioactive) and inhibitors, followed by a biochemical separation of substrate and product. All assays for the biochemical HTS were initially run in duplicate at a single concentration (10 uM for CYP450 assays and 25 uM for all others). […] Each assay was run with positive and negative controls, and concurrent controls on every plate. The follow-up (secondary) screen tested active chemical-pairs in concentration series, as well as a few additional assays not tested in the primary screen, some selected negative inactives, and several cases re-run in the concentration series for confirmatory purposes.
For the molecule `CCc1cc(Cc2cc(CC)c(N)c(CC)c2)cc(CC)c1N`, the concentration at half-maximal activity (AC50) was 14.2 µM (active) and the molecule was classed as inactive.
`CCCCCCCC/C=C\CCCCCCCC(=O)OCC(O)CO` (stereo not drawn): the outcome was inactive.
As to `CCOC(OCC)OCC`, the outcome was inactive.
As for `CC(=O)CCC(C)C`, the outcome was inactive.
As for `CCCCCCCCCc1ccc(OCCO)cc1`, the result was inactive.
For `Cc1ccc([N+](=O)[O-])c(C)c1`, the call was inactive.
The same measure, in the same setting: with `COCCOCCC[Si](C)(O[Si](C)(C)C)O[Si](C)(C)C` the entry was “inactive”; with `CCCCCCCCn1sc(Cl)c(Cl)c1=O`, “inactive”; with `CC(C)Nc1ccc(NC(C)C)c2c1C(=O)c1ccccc1C2=O`, “inactive”.
Consider `CC(C)(C)c1cc(Cc2cc(C(C)(C)C)c(O)c(C(C)(C)C)c2)cc(C(C)(C)C)c1O`, for which the molecule was called inactive.
For `CCN=C1C=CC(=C(c2ccc(N(CC)CC)cc2)c2ccc(N(CC)CC)cc2)c2ccccc21`, the call was inactive.
Turning to `CCCCCCCCCCCCC[N+](C)(C)Cc1ccccc1`, the outcome was inactive.
